Source: PubChem BioAssay (NCI)
This is part of a sample that, as a whole, favours compounds with a hit. Of some 83,000 tested, about 20% had one in any assay.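 Treatment: one concentration, 48 hours, 96-well format. Scoring: percent growth, with anything below 10 considered active.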 The source made the active and inactive calls.

What was measured:
Test in all cases: NCI-60 one-dose screen, 48 h (100 = growth as untreated, 0 = no growth, -100 = all killed)
Settings in all cases: 10 µM unless noted
SR leukemia = test system: SR leukemia
RPMI-8226 leukemia = test system: RPMI-8226 leukemia
OVCAR-8 ovarian = test system: OVCAR-8 ovarian
OVCAR-5 ovarian = test system: OVCAR-5 ovarian
OVCAR-4 ovarian = test system: OVCAR-4 ovarian
SK-OV-3 ovarian = test system: SK-OV-3 ovarian
IGROV1 ovarian = test system: IGROV1 ovarian
OVCAR-3 ovarian = test system: OVCAR-3 ovarian
HS 578T breast = test system: HS 578T breast
NCI/ADR-RES ovarian = test system: NCI/ADR-RES ovarian

Measured: growth

COc1cc(/C=C2\SC(=S)N(/C=C/c3nc4ccccc4[nH]c3=O)C2=O)cc(OC)c1OC
inactive: SR leukemia 63.6% | RPMI-8226 leukemia 86.2% | OVCAR-8 ovarian 86.4% | OVCAR-5 ovarian 88.3% | OVCAR-4 ovarian 84.5% | SK-OV-3 ovarian 76.3% | IGROV1 ovarian 89.8% | OVCAR-3 ovarian 89.4% | HS 578T breast 74.4% | NCI/ADR-RES ovarian 86.6%

CC1=CC(=O)C=CC1(C)C(Cl)(Cl)Cl (centres undefined)
inactive: SR leukemia 94.2% | RPMI-8226 leukemia 104% | OVCAR-8 ovarian 90.3% | OVCAR-5 ovarian 101% | OVCAR-4 ovarian 114% | SK-OV-3 ovarian 94.3% | IGROV1 ovarian 100% | OVCAR-3 ovarian 116% | HS 578T breast 93.1% | NCI/ADR-RES ovarian 102%

O=C(CCl)N(c1ccccc1)c1ccccc1
inactive: SR leukemia 101% | RPMI-8226 leukemia 109% | OVCAR-8 ovarian 96.3% | OVCAR-5 ovarian 117% | OVCAR-4 ovarian 111% | SK-OV-3 ovarian 114% | IGROV1 ovarian 115% | OVCAR-3 ovarian 109% | HS 578T breast 102% | NCI/ADR-RES ovarian 108%

C/C(=N\NC(=S)N1CC2CCC(CC2)C1)c1ccccn1
active: SR leukemia -10.1% | RPMI-8226 leukemia -6.26% | OVCAR-4 ovarian -41.2% | IGROV1 ovarian 5.07% | OVCAR-3 ovarian -17.7%
inactive: OVCAR-8 ovarian 18.2% | OVCAR-5 ovarian 24.5% | SK-OV-3 ovarian 18.9% | HS 578T breast 16.3% | NCI/ADR-RES ovarian 12.6%

O=C1/C(=C/c2ccccn2)CCc2ccccc21
inactive: SR leukemia 51.2% | RPMI-8226 leukemia 14.6% | OVCAR-8 ovarian 109% | OVCAR-5 ovarian 108% | OVCAR-4 ovarian 104% | SK-OV-3 ovarian 86.6% | IGROV1 ovarian 114% | OVCAR-3 ovarian 109% | HS 578T breast 98.1% | NCI/ADR-RES ovarian 106%

Oc1c(C(Nc2ccccc2)c2ccccc2)ccc2cccnc12 (centres undefined)
inactive: SR leukemia 27.3% | RPMI-8226 leukemia 37.3% | OVCAR-8 ovarian 19.8% | OVCAR-5 ovarian 59.5% | OVCAR-4 ovarian 33.2% | SK-OV-3 ovarian 40.5% | IGROV1 ovarian 41.3% | OVCAR-3 ovarian 24.3% | HS 578T breast 70.4% | NCI/ADR-RES ovarian 16.8%

CCCc1cc(=O)oc2c3c(c4c(c12)OC(C)(C)CC4)OC(C)[C@H](C)[C@@H]3O (some centres undefined)
inactive: SR leukemia 45.8% | RPMI-8226 leukemia 10.5% | OVCAR-8 ovarian 81.7% | OVCAR-5 ovarian 86% | OVCAR-4 ovarian 83.9% | SK-OV-3 ovarian 95.3% | IGROV1 ovarian 12.7% | OVCAR-3 ovarian 112% | HS 578T breast 74.7% | NCI/ADR-RES ovarian 81.7%

Oc1ccc(Cl)cc1C(c1cc(Cl)ccc1O)C(Cl)(Cl)Cl
active: SR leukemia -25.2% | OVCAR-5 ovarian 8.25% | OVCAR-3 ovarian -16.9% | HS 578T breast 0.476% | NCI/ADR-RES ovarian 4.17%
inactive: RPMI-8226 leukemia 11.5% | OVCAR-8 ovarian 29.6% | OVCAR-4 ovarian 20.6% | SK-OV-3 ovarian 32% | IGROV1 ovarian 56%

Cc1cccc2c(N)c3ccccc3nc12
inactive: HS 578T breast 16.5%
active: SR leukemia 2.95% | RPMI-8226 leukemia -15.4% | OVCAR-8 ovarian -9.82% | OVCAR-5 ovarian 7.56% | OVCAR-4 ovarian 1.48% | SK-OV-3 ovarian -3.15% | IGROV1 ovarian -13.2% | OVCAR-3 ovarian -17.3% | NCI/ADR-RES ovarian -47.5%

CC1=CC(=NC(=O)CBr)C=C/C1=N\S(=O)(=O)c1ccccc1
inactive: SR leukemia 58.3% | RPMI-8226 leukemia 84.5% | OVCAR-8 ovarian 66.6% | OVCAR-5 ovarian 122% | OVCAR-4 ovarian 50.6% | SK-OV-3 ovarian 91.7% | HS 578T breast 89.1% | NCI/ADR-RES ovarian 89.4%
active: IGROV1 ovarian -3.37% | OVCAR-3 ovarian 8.58%

CCCCCCN(CCCCCC)CCCNc1nccc2ccccc12
active: SR leukemia -9.78% | RPMI-8226 leukemia -22.8% | OVCAR-3 ovarian -6.31%
inactive: OVCAR-8 ovarian 12% | OVCAR-5 ovarian 38.1% | OVCAR-4 ovarian 23.4% | SK-OV-3 ovarian 41.9% | IGROV1 ovarian 12.5% | HS 578T breast 12.4% | NCI/ADR-RES ovarian 19.4%

O=C(Nc1cccc(C(F)(F)F)c1)Oc1ccc(Cl)c2cccnc12
active: SR leukemia -1.87% | RPMI-8226 leukemia -37.9% | OVCAR-8 ovarian -11.1% | OVCAR-4 ovarian -0.489% | IGROV1 ovarian 5.79% | OVCAR-3 ovarian -56.3% | NCI/ADR-RES ovarian 4.64%
inactive: OVCAR-5 ovarian 87.7% | SK-OV-3 ovarian 95.8% | HS 578T breast 17.4%

CC(CSc1n[nH]c(=S)s1)c1ccccc1 (centres undefined)
inactive: SR leukemia 84.5% | RPMI-8226 leukemia 103% | OVCAR-8 ovarian 109% | OVCAR-5 ovarian 127% | OVCAR-4 ovarian 94.1% | SK-OV-3 ovarian 102% | IGROV1 ovarian 110% | OVCAR-3 ovarian 117% | HS 578T breast 108% | NCI/ADR-RES ovarian 114%

CCOc1ccc(Nc2nc3c(s2)C(=O)c2ccccc2C3=O)cc1
inactive: SR leukemia 46.6% | RPMI-8226 leukemia 51% | OVCAR-8 ovarian 68.4% | OVCAR-5 ovarian 112% | OVCAR-4 ovarian 65.5% | SK-OV-3 ovarian 103% | IGROV1 ovarian 82.2% | OVCAR-3 ovarian 53.9% | HS 578T breast 96.8% | NCI/ADR-RES ovarian 75.2%

S=C1SCN(Cc2cccs2)CN1Cc1cccs1
inactive: SR leukemia 59.3% | RPMI-8226 leukemia 58% | OVCAR-8 ovarian 104% | OVCAR-5 ovarian 98.8% | OVCAR-4 ovarian 94.4% | SK-OV-3 ovarian 108% | IGROV1 ovarian 106% | OVCAR-3 ovarian 111% | HS 578T breast 91.1% | NCI/ADR-RES ovarian 108%

O=[N+]([O-])c1ccc(N2CCN(Cc3ccccc3)CC2)c2c1no[n+]2[O-]
active: SR leukemia -47.7% | RPMI-8226 leukemia -15.1% | OVCAR-8 ovarian 0.836% | OVCAR-4 ovarian -50.2% | IGROV1 ovarian -42% | OVCAR-3 ovarian -53.7%
inactive: OVCAR-5 ovarian 26.5% | SK-OV-3 ovarian 58.4% | HS 578T breast 30.5% | NCI/ADR-RES ovarian 24.5%

CCOc1ccc(C(CN2CCOCC2)C(C)=O)cc1OC (centres undefined)
inactive: SR leukemia 65.2% | RPMI-8226 leukemia 62.3% | OVCAR-8 ovarian 96.3% | OVCAR-5 ovarian 99.1% | OVCAR-4 ovarian 98.2% | SK-OV-3 ovarian 99.4% | IGROV1 ovarian 113% | OVCAR-3 ovarian 88.3% | HS 578T breast 97.7% | NCI/ADR-RES ovarian 107%

CCCCCCCCCCCCCCCCCC1=NCCCN1CCO
inactive: SR leukemia 95.6% | RPMI-8226 leukemia 103% | OVCAR-8 ovarian 101% | OVCAR-5 ovarian 98.5% | SK-OV-3 ovarian 97.6% | IGROV1 ovarian 105% | OVCAR-3 ovarian 114% | HS 578T breast 101% | NCI/ADR-RES ovarian 105%

CCOC(=O)/C(=C\c1ccc2ccccc2c1)P(=O)(OCC)OCC
inactive: OVCAR-8 ovarian 20.1% | OVCAR-5 ovarian 56.9% | OVCAR-4 ovarian 62% | SK-OV-3 ovarian 113% | IGROV1 ovarian 56% | OVCAR-3 ovarian 27.4% | HS 578T breast 16.7% | NCI/ADR-RES ovarian 10.4%
active: SR leukemia -19.4% | RPMI-8226 leukemia -25.3%

Cc1onc(-c2ccccc2)c1C(=O)N/N=C/c1cc(Cl)cc(Cl)c1O
inactive: SR leukemia 18.5% | RPMI-8226 leukemia 39.6% | OVCAR-8 ovarian 31.1% | OVCAR-5 ovarian 58.1% | OVCAR-4 ovarian 32.1% | SK-OV-3 ovarian 47.6% | IGROV1 ovarian 23.2% | OVCAR-3 ovarian 25.2% | HS 578T breast 80% | NCI/ADR-RES ovarian 17.1%

CCCOC(=O)c1nc(N(CC2CCCCC2)C(=O)NC)sc1/N=C/c1ccccc1
active: SR leukemia -17.2% | RPMI-8226 leukemia -48.2% | OVCAR-3 ovarian 4.38% | NCI/ADR-RES ovarian -14%
inactive: OVCAR-8 ovarian 29% | OVCAR-5 ovarian 40% | OVCAR-4 ovarian 35.1% | SK-OV-3 ovarian 24.7% | IGROV1 ovarian 19.4%

Nc1cc(-c2ccccc2)ccc1O
inactive: SR leukemia 28.7% | OVCAR-8 ovarian 62.7% | OVCAR-5 ovarian 104% | OVCAR-4 ovarian 91.4% | SK-OV-3 ovarian 113% | IGROV1 ovarian 115% | NCI/ADR-RES ovarian 88.4%
active: RPMI-8226 leukemia -11.7%

CCC(C)(O)Cc1ccc(Cl)cc1 (centres undefined)
inactive: SR leukemia 101% | RPMI-8226 leukemia 105% | OVCAR-8 ovarian 108% | OVCAR-5 ovarian 111% | OVCAR-4 ovarian 103% | SK-OV-3 ovarian 103% | IGROV1 ovarian 114% | OVCAR-3 ovarian 114% | HS 578T breast 108% | NCI/ADR-RES ovarian 111%

O=C1C=CC(=O)N1C1CCCCCCCCCCC1
active: SR leukemia 5.7%
inactive: RPMI-8226 leukemia 31.1% | OVCAR-8 ovarian 86% | OVCAR-5 ovarian 99.8% | SK-OV-3 ovarian 90.6% | IGROV1 ovarian 80.3% | OVCAR-3 ovarian 53% | HS 578T breast 108% | NCI/ADR-RES ovarian 102%

O=[N+]([O-])C=C(c1ccccc1)c1ccccc1
inactive: SR leukemia 22.8% | RPMI-8226 leukemia 64.5% | OVCAR-8 ovarian 92.5% | OVCAR-5 ovarian 83.2% | OVCAR-4 ovarian 79.5% | SK-OV-3 ovarian 78% | IGROV1 ovarian 86.5% | OVCAR-3 ovarian 90.1% | NCI/ADR-RES ovarian 75.5%

Cc1oc2c(C)c3oc(=O)cc(C)c3cc2c1CCl
inactive: RPMI-8226 leukemia 54.4% | OVCAR-8 ovarian 87.1% | OVCAR-5 ovarian 77.3% | SK-OV-3 ovarian 89.1% | IGROV1 ovarian 94.3% | OVCAR-3 ovarian 61.6% | HS 578T breast 77.6% | NCI/ADR-RES ovarian 83.7%
active: SR leukemia -10%

Fc1ccc(NCCS)cc1
inactive: SR leukemia 88.9% | RPMI-8226 leukemia 91% | OVCAR-8 ovarian 103% | OVCAR-5 ovarian 104% | OVCAR-4 ovarian 102% | IGROV1 ovarian 104% | OVCAR-3 ovarian 107% | HS 578T breast 115% | NCI/ADR-RES ovarian 109%

O=C1C=CC(=O)N1c1ccc(O)cc1
inactive: SR leukemia 91.7% | RPMI-8226 leukemia 91.9% | OVCAR-8 ovarian 109% | OVCAR-5 ovarian 105% | OVCAR-4 ovarian 103% | SK-OV-3 ovarian 106% | OVCAR-3 ovarian 119% | HS 578T breast 118% | NCI/ADR-RES ovarian 106%

Cc1ccc(N2C(=O)C=CC2=O)cc1
inactive: SR leukemia 66% | RPMI-8226 leukemia 98.8% | OVCAR-8 ovarian 110% | OVCAR-5 ovarian 110% | OVCAR-4 ovarian 107% | SK-OV-3 ovarian 121% | OVCAR-3 ovarian 118% | NCI/ADR-RES ovarian 104%

O=C(Nc1ccc(Cl)c(Cl)c1)Nc1ccccc1O
inactive: SR leukemia 87% | RPMI-8226 leukemia 18.8% | OVCAR-8 ovarian 67.1% | OVCAR-5 ovarian 98.7% | OVCAR-4 ovarian 67.1% | SK-OV-3 ovarian 89.2% | IGROV1 ovarian 72.7% | OVCAR-3 ovarian 79.6% | HS 578T breast 106% | NCI/ADR-RES ovarian 63.8%
